{"source": "ChEMBL document CHEMBL1157539", "about": "“Thousands of chemical starting points for antimalarial lead identification” (Nature, 2010)"}
{"tested_on": "HepG2", "test": "GSK_TCMDC: Percent inhibition of human HepG2 cell line. Test compounds present at 10uM.", "format": "functional", "units": {"Inhibition": "%"}}
{"smiles": "Cc1nc(-c2cccc(Nc3nccc(NCC(O)c4ccccc4C(F)(F)F)n3)c2)cs1", "note": "(configuration not stated)", "Inhibition": 48}
{"smiles": "Cn1cncc1CCCN(Cc1ccc(-c2ccc(C(F)(F)F)cc2)cc1)C(=O)Cn1c(CCc2cccc(F)c2F)cc(=O)c2cccnc21", "Inhibition": 17}
{"smiles": "Cc1ccccc1C1CCN(c2ccc(C(=O)NC3CC3)cn2)CC1.O=C(O)C(F)(F)F", "Inhibition": 17}
{"smiles": "Fc1ccc(Nc2ccnc3cc(-c4cccc(CNCCN5CCOCC5)c4)ccc23)c(Cl)c1", "Inhibition": 26}
{"smiles": "CS(=O)(=O)CCNc1cc(N2CCc3ncnc(Nc4ccc(OCc5cccc(F)c5)c(Cl)c4)c3C2)ncn1", "Inhibition": 0}
{"smiles": "Cc1cc(N)c2cc(NC(=O)CCC(=O)Nc3ccc4nc(C)cc(N)c4c3)ccc2n1", "Inhibition": 0}
{"smiles": "Clc1ccc(CNC2CCN(CC3CCCCC3)CC2)cc1.O=C(O)C(F)(F)F", "Inhibition": 12}
{"smiles": "CCCCCCNCCOc1ccc(-c2nc(-c3ccccc3)c(-c3ccccc3)[nH]2)cc1", "Inhibition": 14}
{"smiles": "O=C(CCOc1ccccc1)NCC1CCCO1", "note": "(configuration not stated)", "Inhibition": 0}
{"smiles": "CN(C)CCCOc1cccc(NC(=O)Nc2ccc(-c3ccccc3)cc2)c1.O=C(O)C(F)(F)F", "Inhibition": 9}
{"smiles": "CC(C)(C)C(=O)Nc1ccccc1Oc1ccc(Cl)cc1", "Inhibition": 54}
{"smiles": "CO/C(=C\\C=C\\c1cc2cc(Cl)c(Cl)cc2[nH]1)C(=O)NCCCN1CCC(c2ccccc2)CC1", "Inhibition": 33}
{"smiles": "CC(=O)OCCN1C(=O)c2ccc3c4c(ccc(c24)C1=O)C(=O)N(CCOC(C)=O)C3=O", "Inhibition": 2}
{"smiles": "Cl.NC1CCN(CCc2ccc(NS(=O)(=O)c3cccc4ccccc34)cc2)CC1", "Inhibition": 21}
{"smiles": "CCOc1ccc(-c2cc3nc(C4CCNCC4)c(C(=O)Nc4ccc(C)cc4Cl)cn3n2)cc1.Cl", "Inhibition": 63}
{"smiles": "CCN(CC)CCCC(C)Nc1c2cc(OC)ccc2nc2cc(Cl)c([N+](=O)[O-])cc12", "note": "(configuration not stated)", "Inhibition": 12}
{"smiles": "CN1CCN(c2nsc3ccc(-c4ccc(OCCN5CCCC5)cc4)cc23)CC1.O=C(O)C(F)(F)F", "Inhibition": 57}
{"smiles": "CCOC(=O)c1cc(C(=O)NCCCCN2CCC(c3ccc(CC)cc3OCC)CC2)ccc1-c1ccc(C(F)(F)F)cc1", "Inhibition": 74}
{"smiles": "COc1cc(-n2cnc3cc(-c4ccc(Cl)cc4)sc3c2=O)ccc1OCCN1CCC(c2cccc(NC(C)=O)c2)CC1.O=C(O)/C=C\\C(=O)O", "Inhibition": 61}
{"smiles": "Cc1ccc2c(Cl)c(C(=O)N3CC(C)OC(C)C3)sc2c1", "note": "(configuration not stated)", "Inhibition": 4}
{"smiles": "CCN1CCN(c2cc(C)c3cc(NC(=O)c4cccc(C(F)(F)F)c4)ccc3n2)CC1", "Inhibition": 24}
{"smiles": "COc1ccc(CCn2c(=N)c(C(=O)NCc3ccccc3)cc3c(=O)n4ccccc4nc32)cc1", "Inhibition": 14}
{"smiles": "O=C(NC12CC3CC(CC(C3)C1)C2)C(=O)c1c[nH]c2ccccc12", "Inhibition": 16}
{"smiles": "COc1ccccc1C1CCN(C2CCC(NC(=O)/C=C/c3cc(F)c(F)cc3F)CC2)CC1", "note": "(configuration not stated)", "Inhibition": 39}
{"smiles": "COc1ccc(C=C2SC(=O)N=C2Nc2ccccc2)c(OC)c1", "Inhibition": 51}
{"smiles": "CCCC(C(=O)OCCNC)(c1ccccc1)c1ccccc1.Cl", "Inhibition": 7}
{"smiles": "O=C(/C=C/c1ccc(Cl)c(Cl)c1)NCCCCCN1CCC(NC(=S)Nc2ccc(F)cc2F)CC1", "Inhibition": 20}
